The values below come from PubChem BioAssay (NCATS).

Active and inactive are the calls of the source. Entries that show only a call come without a potency. Calls come from the whole dose curve; as a rule, active = well fitted activation curve with a large enough effect; inconclusive = small, poorly fitted or top-dose-only effect, or effect the other way; inactive = flat fitted curve, though single readings scatter.
Potency is the fitted concentration of half-maximal effect.

The nature of this test: Cellular Toxicity (caspase-3) Renal Proximal Tubule (AID 667).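 Note: cells exposed to compound for 16 hours at 37 °C before detection.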 To be noted: renal proximal tubule cells, primary cells freshly taken from rat; Potency: caspase-3 activation; series mostly up to 91.7 µM. From the text: NIH Chemical Genomics Center [NCGC]
NIH Molecular Libraries Screening Centers Network [MLSCN]
National Institutes of Environmental Health Sciences [NIEHS]
National Toxicology Program [NTP]
We have developed a 1536-well cell-based assay for quantitative high throughput screening (qHTS) against a number of cell lines to determine in vitro caspase 3/7 activity of small molecules. This particular assay uses the primary kidney proximal tubule cells freshly isolated from rat.
NCGC Assay Protocol Summary:
The Caspase-Glo 3/7 assay (Promega) is a homogeneous method to measure caspase-3 and caspase-7 activities in cultured cells. The quantitation of caspase 3/7 activity is based on the cleavage of a peptide-aminoluciferin substrate. After caspase cleaves the substrate the free aminoluciferin is liberated and serves as the substrate of luciferase, which generates the light. The luminescent signal is proportional to the amount of caspase 3/7 activity present.
Using the Caspase-Glo 3/7 assay, the amount of caspase 3/7 activity was measured in the rat kidney proximal tubule cells with complete culture medium following compound treatment for 16 hours. The assay was performed in opaque white 1536-well plates. In the screen, staurosporine and doxorubicin were used as positive controls. Library compounds were measured for their ability to cause the activation of caspase 3/7 in the cell line, as reflected by an increase in luminescence signal, in a concentration-dependent manner. Data were normalized to the controls for basal activity (DMSO only) and 100% stimulation (10 uM staurosporine). AC50 values were determined from concentration-response data modeled with the standard Hill equation.
qHTS protocol for caspase 3/7 assay in rat kidney proximal tubule cells
[Step] [Parameter] [Value] [Description]
1. Reagent; 5 uL; 1000 rat kidney proximal tubule cells/well
2. Time; 5 hr; 37 °C incubation
4. Controls; 23 nL; doxorubicin 7 pM to 100 uM & staurosporine 1.4 pM to 20 uM
5. Time; 16 hr; 37 °C incubation
6. Reagent; 5 uL; Caspase-Glo 3/7 reagent
7. Time; 1 hr; Room Temperature
8. Detection; Luminescence; Viewlux plate reader
Keywords: caspase 3/7, apoptosis, rat kidney proximal tubule cells, luminescence, NTPHTS, NTPHTS_NCGC, NIEHS, EPA, DSSTox, MLSMR, MLSCN, NIH Roadmap, qHTS, NCGC
On to `CCCCCCCCCCCCCCCCCC(=O)O`, for which the Potency entry is “inactive”.

With `CN1CCC[C@H]1c1cccnc1`, the Potency result is “inactive”.

With `CCCOC(=O)c1ccc(O)cc1`, the Potency entry is “inactive”.

In the case of `CN(C)c1ccc(N=NS(=O)(=O)O)cc1`, the Potency result is “inactive”.

Take `CC(C)NCC(O)COc1cccc2ccccc12` (centres undefined): the Potency entry is “inactive”.

`Nc1ccc([N+](=O)[O-])cc1O`: the Potency entry is “inactive”.

Consider `Nc1ccc(O)c([N+](=O)[O-])c1`, for which the Potency result was “inactive”.

As for `C#C[C@]1(O)CC[C@H]2[C@@H]3CCc4cc(O)ccc4[C@H]3CC[C@@]21C`, the Potency entry was “inactive”.

For `Oc1ccccc1O`, the Potency result was “inactive”.

As for `NCCO`, the Potency result was “inactive”.

`CN(C)c1ccc(C(=C2C=CC(=[N+](C)C)C=C2)c2ccccc2)cc1`: the Potency is 0.794 µM (active).

On to `CN(C)CCC(c1ccc(Cl)cc1)c1ccccn1` (centres undefined), for which the Potency entry is “inactive”.

In the case of `S=c1[nH]c2ccccc2s1`, the Potency result is “inactive”.

As to `c1ccc2sc(SSc3nc4ccccc4s3)nc2c1`, the Potency entry is “inactive”.

As to `Nc1ccc(O)c(C(=O)O)c1`, the Potency result was “inactive”.

Turning to `c1cnc2c(c1)ccc1cccnc12`, the Potency entry was “inactive”.

Turning to `O=C(O)/C=C\C(=O)O`, the Potency entry is “inactive”.

Consider `O=C(O)c1cc(O)c(O)c(O)c1`, for which the Potency result is “inactive”.

As for `CC1(C)S[C@@H]2[C@H](NC(=O)[C@H](N)c3ccccc3)C(=O)N2[C@H]1C(=O)O`, the Potency result was “inactive”.

For the molecule `N=C1N=C(N)c2cc3ccccc3cc21`, the Potency result is “inactive”.

On to `O=C1CN(/N=C/c2ccc([N+](=O)[O-])o2)C(=O)N1`, for which the Potency result is “inactive”.

Regarding `COc1cc(CNC(=O)CCCC/C=C/C(C)C)ccc1O`, the Potency entry is “inactive”.

Consider `O=c1cc(-c2ccccc2)oc2ccccc12`, for which the Potency result was “inactive”.

Take `Nc1nc2ccc([N+](=O)[O-])cc2s1`: the Potency result was “inactive”.
